Source: PubChem BioAssay
A selection: hits, their analogues and other compounds. The true share with any hit is near 4.1%.
hgDAF-12 ag: H. glycines DAF-12 receptor agonists, primary screen, cell-based, luminescence, HEK293, GAL4 fusion, UAS-luciferase | Nuclear hormone receptor DAF-12 (Heterodera glycines), GAL4 fusion | HEK293 GAL4-hgDAF12 UAS-luciferase reporter, agonist luminescence; normalized to butyrate control | 370,000 compounds, 1.8% hits | activation, % at 6.8 µM;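 active = activation above a cutoff set at the mean of all screened compounds plus 3 SD, cut at about 10% in these data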
PolyA inh: polyadenylation inhibitors in yeast reporter cells, primary screen, luminescence, S. cerevisiae | S. cerevisiae SKY197-pL101 polyadenylation reporter, beta-gal luminescence; efflux-impaired pdr1/pdr3 knockout yeast; score 100 = 6 SD above DMSO | activity score, % at 12 µM | 300,000 compounds, 0.02% hits;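 active = lowest replicate activity score at least 50, where 100 means six control SD above control mean; inconclusive = lowest score under 50 but half or more replicates reach 50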;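 note: yeast exposed to compound for 9 h at 30 °C; higher score means more reporter readthrough which indicates perturbed polyadenylation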
ssDAF-12 act: S. stercoralis DAF-12 nuclear receptor activators, primary screen, cell-based, luminescence, HEK293, GRIP1 co-expression, lit1-tk-luc; Nuclear hormone receptor DAF-12 (Strongyloides stercoralis); HEK293 ssDAF-12/GRIP1 lit1-tk-luc reporter; % of 3 µM dafachronic acid response; activation, % at 6.8 µM; 370,000 compounds, 1% hits;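 active = activation above the mean over all tested compounds plus 3 SD, cut at about 0.9% in these data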
hcDAF-12 act: H. contortus DAF-12 nuclear receptor activators, primary screen, cell-based, luminescence, HEK293, lit1-tk-luc reporter; 370,000 compounds, 1.4% hits; activation, % at 6.8 µM; AID 652067, 2013; HEK293 hcDAF-12 lit1-tk-luc reporter; 0% DMSO, 100% Δ7-dafachronic acid;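 active = activation above the mean of all tested compounds plus 3 SD, cut at about 5.5% in these data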
DAX1 inh-1: DAX1 (NR0B1) inhibitors on StAR promoter, primary screen, cell-based, luminescence, SF-1 (NR5A1), full-length DAX-1; HEK293T StAR-luciferase reporter, SF-1/DAX-1 repression relief; inhibition, % at 6.8 µM; 370,000 compounds, 1.1% hits; AID 652010, 2013;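 active = inhibition above the mean over all tested compounds plus 3 SD, cut at about 3.6% in these data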;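 note: higher inhibition means more luminescence from relief of DAX-1 repression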
DAX1 inh-2: DAX1 (NR0B1) inhibitors, primary screen, cell-based, HEK293, Gal4-DAX1, luciferase luminescence; HEK293 Gal4-DAX1 luciferase reporter; 340,000 compounds, 0.99% hits; Nuclear receptor subfamily 0 group B member 1 (Homo sapiens), P51843; AID 504766, 2011; inhibition, % at 6.75 µM;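 active = inhibition above the mean over all tested compounds plus 3 SD, cut at about 4.2% in these data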;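 note: inhibition shows as a rise in luminescence from relieved DAX1 repression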
Target sequence (P51843 207-470 limits assumed): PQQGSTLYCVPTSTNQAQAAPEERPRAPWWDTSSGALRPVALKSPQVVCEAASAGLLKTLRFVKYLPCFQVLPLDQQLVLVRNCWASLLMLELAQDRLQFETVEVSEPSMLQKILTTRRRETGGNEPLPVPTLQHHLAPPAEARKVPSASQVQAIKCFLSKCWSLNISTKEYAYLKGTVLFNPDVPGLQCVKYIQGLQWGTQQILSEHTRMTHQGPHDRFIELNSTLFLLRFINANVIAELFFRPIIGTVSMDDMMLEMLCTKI
LXR ag: LXR agonists, Gal4 luciferase reporter, confirmation, counter-screen for hcDAF-12 agonist project, cell-based, luminescence, HEK293, H. contortus campaign; AID 743027, 2013; activation, % at 6.8 µM; HEK293 Gal4-LXR tk-luc reporter, 24 h; normalized: DMSO 0%, positive control 100%; shares compounds with hcDAF-12 act; 3,400 tested, under 10 active;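 active = mean percent activation of the reporter above a cutoff set as the average over tested compounds plus their standard deviation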
hcDAF12 conf: H. contortus DAF-12 receptor agonists, confirmation, cell-based, luminescence, HEK293, lit1-tk-luc, triplicate; shares compounds with hcDAF-12 act; HEK293 hcDAF-12 lit1-tk-luc reporter; % of Δ7-dafachronic acid response; activation, % at 6.8 µM; 3,400 compounds, 61% hits; AID 743032, 2013;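 active = mean activation across triplicate tests above the threshold derived from the earlier primary screen, cut at about 5.5% in these data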
Of the large screens only hits and unclear results are named; the others gave an inactive call (follow-up assays come after a bar, where shown).

CCOC(=O)Cc1csc2nc(-c3ccccc3)cn12	none (no result: PolyA inh, DAX1 inh-2)
CCc1nc2oc3ccccc3c(=O)c2c(=O)n1-c1ccc(C)cc1	hgDAF-12 ag 11, ssDAF-12 act 4.0, hcDAF-12 act 12 (no result: DAX1 inh-2) | LXR ag inactive | hcDAF12 conf 14
Cc1cccc(C2=CC(=O)CC(C)(C)C2=O)c1	none (no result: PolyA inh, DAX1 inh-2)
CCCCNC(=S)N(CCO)Cc1cc2cc3c(cc2[nH]c1=O)OCCO3	hcDAF-12 act 7.2 | LXR ag inactive | hcDAF12 conf inactive
Cc1oc(-c2nc3ccccc3n2C)cc1C(=O)c1ccccc1	ssDAF-12 act 1.2, hcDAF-12 act 10.6 | LXR ag inactive | hcDAF12 conf 13.4
CCc1noc(C)c1C(=O)Nc1nc2c(F)cc(F)cc2s1	hcDAF-12 act 11 (no result: PolyA inh) | LXR ag inactive | hcDAF12 conf inactive
CCc1sc(C(=O)Nc2ncccc2C)cc1C	none
Cc1[nH]n(-c2nc(-c3cccc([N+](=O)[O-])c3)cs2)c(=O)c1C	none
Cc1ccc(C2Nc3ccccc3-c3nc4ccccc4n32)o1 (centres undefined)	hgDAF-12 ag 12.4, hcDAF-12 act 6.7 | LXR ag inactive | hcDAF12 conf inactive
Cn1cc(Cc2ccc(C(=O)N3CCOCC3)cn2)c2ccccc21	none (no result: PolyA inh, DAX1 inh-2)
O=C(Nc1ccccc1)Nc1nnc(-c2cccs2)s1	hcDAF-12 act 6.6 | LXR ag inactive | hcDAF12 conf inactive
CCCn1c(C)cc(/C=C(\C#N)C(=O)OCC(=O)Nc2ccc(OC)c(Cl)c2)c1C	none
CCOC(=O)c1ccc2c(c1)nc(-c1ccccn1)n2CC	ssDAF-12 act 0.9, hcDAF-12 act 7.6 | LXR ag inactive | hcDAF12 conf 8.7
CCCC/C=C1/[C@@H](CC)N(Cc2ccc(OC)cc2OC)C2=N[C@@H](c3ccccc3)CC(=O)N21	none (no result: PolyA inh, DAX1 inh-1, DAX1 inh-2)
Cc1cccc(NC(=O)c2c(O)c3ccccc3n(C)c2=O)c1	ssDAF-12 act 1.1, hcDAF-12 act 7.5 | LXR ag inactive | hcDAF12 conf 12.3
CCn1c(=O)c(C(=O)Nc2ccc(C)cc2)c(O)c2ccccc21	hcDAF-12 act 8.7 | LXR ag inactive | hcDAF12 conf inactive
O=C1CCOc2cc(OCc3ccccc3)ccc21	hgDAF-12 ag 12, hcDAF-12 act 9.2 | LXR ag inactive | hcDAF12 conf 6.2
O=C(NC(=S)Nc1ccc(Br)cn1)c1cccs1	hgDAF-12 ag 14.4, ssDAF-12 act 2.0, hcDAF-12 act 12.9, DAX1 inh-2 6.1 | LXR ag inactive | hcDAF12 conf 12.0
Oc1c(N=Nc2ccc(F)cc2)ccc2ccccc12	hcDAF-12 act 7.4 | LXR ag inactive | hcDAF12 conf 12
O=C(CSCC(=O)Nc1nc(-c2ccc3c(c2)OCO3)cs1)Nc1nccs1	hcDAF-12 act 8.4 | LXR ag inactive | hcDAF12 conf inactive
COc1ccc(-c2csc(C(C)(NC(C)=O)c3ccccc3)n2)cn1 (centres undefined)	none (no result: PolyA inh, DAX1 inh-2)
N=c1oc2cc(O)ccc2cc1C(=O)Nc1nc2ccccc2s1	hcDAF-12 act 7.2 | LXR ag inactive | hcDAF12 conf 11.1
Cc1onc(-c2c(Cl)cccc2Cl)c1NC(=O)N1CCSCC1	hgDAF-12 ag 10.6, ssDAF-12 act 1.8, hcDAF-12 act 8.0, DAX1 inh-2 4.2 | LXR ag inactive | hcDAF12 conf inactive
O=S(=O)(Nc1ccccc1O)c1ccc(Cl)nc1	none
CCC/C(=N\NC(=O)C1CC1)c1ccccc1	none (no result: DAX1 inh-2)
Cc1ccc(S(=O)(=O)NC2c3cccc4cccc(c34)C2Sc2nncn2C)cc1 (centres undefined)	none
NC(=S)Nc1nc2ccccc2s1	hcDAF-12 act 7.9 | LXR ag inactive | hcDAF12 conf 7.0
O=C(COC(=O)CN1C(=O)C2CCCCC2C1=O)Nc1ccc(S(=O)(=O)N2CCOCC2)cc1 (centres undefined)	ssDAF-12 act 1.5, hcDAF-12 act 8.9 | LXR ag inactive | hcDAF12 conf inactive
CC(=O)Nc1ccc(NC(=O)C(C)OC(=O)CC2CCCCC2)cc1 (centres undefined)	none
O=C(CC1C(=O)NCCN1Cc1ccccc1)NCCCOc1cccnc1 (centres undefined)	hcDAF-12 act 14 | LXR ag inactive | hcDAF12 conf inactive
Cn1cc(/C=N/NC(N)=S)c2ccccc21	none
O=C(O)c1ccccc1Nc1cccc(OCc2ccc3ccccc3n2)c1	hcDAF-12 act 6.6 (no result: PolyA inh) | LXR ag inactive | hcDAF12 conf inactive
Cc1cccc(Nc2nn3c(=O)c4ccccc4nc3s2)c1	none
O=C(Nc1ccccc1)Nc1nc2ncccn2c1-c1ccc(C(F)(F)F)cc1	none (no result: PolyA inh, DAX1 inh-2)
O[C@H](COc1cccc(F)c1)CN1CCC(C(O)(c2ccccc2)c2ccccc2)CC1	none (no result: PolyA inh, DAX1 inh-2)
CC(=O)n1cc(CO)c2ccccc21	hcDAF-12 act 7.2 | LXR ag inactive | hcDAF12 conf inactive
O=C(CSc1ncnc2ccccc12)c1ccc2c(c1)OCCO2	none
Cn1c(O)c(N=Nc2ccccc2[N+](=O)[O-])c2ccccc21	hgDAF-12 ag 11.5, ssDAF-12 act 2.6, hcDAF-12 act 11.3 | LXR ag inactive | hcDAF12 conf 9.0
O=S(=O)(Nc1c(O)ccc2ccccc12)c1ccc(F)cc1	ssDAF-12 act 1.1, hcDAF-12 act 8.1 | LXR ag inactive | hcDAF12 conf 8.6
CCN(CC)C(=O)Cn1cc(S(=O)(=O)CC(=O)NC2CCCCC2)c2ccccc21	none
Oc1ccc(Cl)cc1N=Nc1ccccc1	none
CCC(C)c1ccc(Nc2ncccc2C#N)cc1 (centres undefined)	hcDAF-12 act 7.7 | LXR ag inactive | hcDAF12 conf 8.6
CCn1c(Cc2cccs2)nnc1SCC(=O)Nc1ccc2c(c1)OCCO2	none (no result: PolyA inh, DAX1 inh-2)
